# Most compounds without a hit are left out; they make up all but 19% or so of the library.
# ASM inhibitor – Inhibitors of Secretory Acid Sphingomyelinase (S-ASM): qHTS | Sphingomyelin phosphodiesterase (Homo sapiens), P17405 | placental ASM, HMU-PC fluorogenic substrate, 60 min | Potency, µM (titrated, usually from 57.5 µM), for inactives: at the highest dose activity change, negative = inhibition, usual class: inhibitors | 0.006% of 340,000 active; also: potency is read from the fitted curve at half-maximal effect
# Target sequence (P17405 47-631 limits assumed): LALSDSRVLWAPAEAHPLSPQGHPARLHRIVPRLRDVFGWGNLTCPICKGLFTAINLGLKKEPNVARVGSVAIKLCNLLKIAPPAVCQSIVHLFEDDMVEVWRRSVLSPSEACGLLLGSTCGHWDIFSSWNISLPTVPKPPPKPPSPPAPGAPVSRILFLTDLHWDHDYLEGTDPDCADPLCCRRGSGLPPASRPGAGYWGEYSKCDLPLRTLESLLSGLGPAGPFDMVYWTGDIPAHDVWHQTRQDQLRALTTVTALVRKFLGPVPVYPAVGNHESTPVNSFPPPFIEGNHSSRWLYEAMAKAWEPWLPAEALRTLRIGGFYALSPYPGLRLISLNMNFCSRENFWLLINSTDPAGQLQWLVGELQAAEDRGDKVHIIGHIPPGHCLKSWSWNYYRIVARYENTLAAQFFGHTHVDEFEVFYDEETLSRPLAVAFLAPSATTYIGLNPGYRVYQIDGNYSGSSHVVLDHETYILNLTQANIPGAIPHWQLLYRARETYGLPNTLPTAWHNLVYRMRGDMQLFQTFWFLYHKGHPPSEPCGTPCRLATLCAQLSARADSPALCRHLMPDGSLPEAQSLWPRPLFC
#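 Fluorescence read-out (Ex 386 nm, Em 447 nm) after stopping the reaction at pH 10. Enzyme: ASM from human placenta; substrate HMU-PC0, 9 uM final; 60 min, 37 °C. Compound preincubation 10 min, ambient temperature.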
# HepG2 viability – qHTS for Inhibitors of TGF-b: Cytotox Counterscreen; HepG2 CAGA-GFP viability, ATP luminescence, 18 h; Potency, µM (titrated, usually from 46.1 µM), for the others: at the top dose activity change, negative = cytotoxicity, usual class: cytotoxic; 0.76% of 410,000 active; AID 588856, 2011; also: potency is read from the fitted curve at half-maximal effect
#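 HepG2 CAGA-GFP cells (1000/well, DMEM with 1% FBS) received compound, then TGF-beta at 500 pg/mL final, and were incubated 18 hours at 37 degrees C. Viability was read by CellTiter-Glo luminescence. Media-only wells were set as complete cell-killing and DMSO as no toxicity.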
# IL-1B inflam inh – qHTS for Inhibitors of Inflammasome Signaling: IL-1-beta AlphaLISA Primary Screen; THP-1 LPS/ATP IL-1B secretion, AlphaLISA, 16 h; hits give low values; activity change, % at 57.5 µM; 4.7% of 360,000 active; AID 743279, 2014; in the data active = activity change below about -50%; inconclusive = mostly about -30% to -49%; also: % is scaled to controls: 0 for no effect and ±100 for the full control effect
#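 THP-1 cells pretreated 1 hr with compounds (up to 57.5 uM final), then stimulated with LPS (250 ng/mL final) plus ATP (1.25 mM final); secreted IL-1B measured by AlphaLISA after 16 hr, decreased signal indicating inhibition.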
# DT40 TDP1 CPT – qHTS for Inhibitors of human tyrosyl-DNA phosphodiesterase 1 (TDP1): qHTS in cells in presence of CPT | 12% of 420,000 active | Potency, µM (titrated, usually from 46.2 µM), for inactives: at the top dose activity change, negative = growth inhibition, actives largely listed as inhibitors | chicken DT40 Tdp1-/-;hTDP1 cells + 20 nM CPT, ATP luminescence, 48 h; also: potency is read from the fitted curve at half-maximal effect; % is scaled to controls: 0 for no effect and ±100 for the full control effect; nearly all actives have a fitted effect of over 55% in size
#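 Chicken DT40 Tdp1-/- cells stably complemented with human TDP1 were seeded at 400 cells/well in medium containing 20 nM camptothecin, exposed to pin-transferred compounds, and grown at 37 °C for at least 48 hr. Viability was read as ATP luminescence.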
# TDP1 cell noCPT – qHTS for Inhibitors of human tyrosyl-DNA phosphodiesterase 1 (TDP1): qHTS in cells in absence of CPT; 15% of 420,000 active; Potency, µM (top dose mostly 46.2 µM), for the others: at the highest dose activity change, negative = growth inhibition, usual class: inhibitors; DT40 Tdp1-/- hTDP1 cells, no CPT, ATP luminescence, 48 h; also: potency is read from the fitted curve at half-maximal effect; % is scaled to controls: 0 for no effect and ±100 for the full control effect; nearly all actives have a fitted effect of over 55% in size
#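 Luminescent ATP content (CellTiter-Glo) served as the growth readout. Knockout chicken DT40 cells expressing human TDP1 were exposed to compounds without camptothecin for a minimum 48 hr at 37 °C.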
# TGFb SMAD3 inh – qHTS for Inhibitors of TGF-b. HepG2 CAGA-GFP TGF-b/SMAD3 reporter, GFP fluorescence, 18 h; TGF-beta stimulated, 500 pg/mL final. Potency, µM (doses to about 46.1 µM), for inactives: at the highest dose activity, negative = inhibition, hits mostly inhibitors. 1.2% of 410,000 active. AID 588855, 2011; also: potency is read from the fitted curve at half-maximal effect; % is scaled to controls: 0 for no effect and ±100 for the full control effect; nearly all actives have a fitted effect of over 65% in size
#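 HEPG2 CAGA-GFP cells (1000/well, DMEM with 1% FBS) were pre-incubated 2 h at 37 degrees C, given compound by pin tool, then stimulated with TGF-beta at 500 pg/mL final for 18 h before per-cell GFP fluorescence imaging.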
# * = called active by the depositor; ? = inconclusive; . = no result given. Unless noted, calls follow the shape of the dose curve; as a rule, active = well fitted curve in the direction sought with a large enough effect; inconclusive = small, poorly fitted or top-dose-only effect, or another doubt; inactive = no such curve, though single readings can be large; an effect the other way counts as inactive or inconclusive.
SMILES,ASM inhibitor,HepG2 viability,IL-1B inflam inh,DT40 TDP1 CPT,TDP1 cell noCPT,TGFb SMAD3 inh
COC(=O)c1ccc(Cl)c(NC(=O)CN(c2ccccc2)S(=O)(=O)c2ccc(OC)cc2)c1,-2%,-7%,12,?,16µM*,-4%
COc1cc(C(=O)O/N=C(\N)c2ccncc2)cc(OC)c1OC,4%,1%,-14,?,?,14%
CN1CCC2(CC1)N=C(c1ccc(F)cc1)C(=S)N2C(=O)c1ccccc1,-1%,-2%,0,7.3µM*,12µM*,-5%
COc1ccc(Nc2cc(C(=O)NCc3ccccc3OC)c3ccccc3n2)cc1,.,-17%,.,-20%,?,-8%
CCCn1c(SCC(=O)Nc2ccc(NC(=O)CC)cc2)nc2c1c(=O)n(C)c(=O)n2C,27%,4%,-7,0%,21µM*,2%
Cc1ccc(O)c(NC(=S)NC(=O)c2ccc(-c3ccc(Cl)cc3)o2)c1,-24%,-115%,-5,23µM*,26µM*,?
CCOc1ccc2c(c1)c(=O)c(S(=O)(=O)c1ccc(CC)cc1)cn2Cc1cccc(Cl)c1,.,-17%,.,-23%,-23%,3%
O=C(NCc1cccc(C(F)(F)F)c1)c1ccc2sc(C3=C[C@@H](O)[C@@H](O)[C@@H](CO)O3)nc2c1,.,5%,13,12µM*,12µM*,22%
Cc1cc2oc(C(=O)Nc3cccc(-c4nc5ccccc5o4)c3)c(C)c2cc1C,.,-3%,.,?,?,-44%
O=S(=O)(CCNCCc1ccccc1)NC1CCCCC1,7%,-2%,20,-1%,-17%,-4%
CCOC(=O)c1sc2nc(SC)nc(-c3ccc(Cl)cc3)c2c1N,-2%,-4%,-3,21µM*,15µM*,-9%
CCCCCCC[n+]1ccc(/C=C/c2c(C)[nH]c3ccccc23)c2ccccc21,.,-114%,.,1.3µM*,1.3µM*,13µM*
Cc1cccc(-n2ncc3c(Nc4ccc(C)c(Cl)c4)ncnc32)c1,.,2%,.,18µM*,18µM*,2%
Cc1ccc(C(=O)OC(C)C(=O)Nc2ccc(Cl)cn2)s1 (stereo unspecified),0%,3%,-5,?,-9%,-3%
CC(=O)N(c1ccccc1)c1ccccc1[N+](=O)[O-],.,2%,25,?,26µM*,-3%
COc1ccc(-c2oc(=O)c3cc(OC)c(OC)cc3c2/C=C/c2ccc(OC(C)=O)cc2)cc1,234%,-3%,-25,21µM*,9.2µM*,?
CCCCN(C)C(=O)c1sc(=O)n(Cc2ccc(Cl)c(Cl)c2)c1C,.,-3%,0,?,21µM*,?

# Compound activity (PubChem BioAssay)
